PubChem BioAssay
Active and inactive are the calls of the source.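 How the source made its calls, unless noted: active means visual image review flags a hit and inhibition of aggregation exceeds 20%; inconclusive means visual hit but inhibition at or below 20%; inactive means no hit on visual image review.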

Tests used:
[1] = inhibitors of TNFa-induced NFkB p65 translocation, primary screen, imaging, HUVEC, MLSMR starter and 10KST1 sets (AID 438;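 active means inhibition above 20% together with a positive visual image hit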;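 further: compound added about 3h40 before a 20 min TNFalpha stimulation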;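 on inhibition: signal is the nuclear over cytoplasmic p65 intensity ratio per well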); details: HUVEC TNFa-induced p65 nuclear translocation; cell count: measured here: nuclei count (cytotoxicity indicator), at 2.08 µM; inhibition: at 2 µM, stronger effect = higher value, 0% TNFa-plus-vehicle, 100% no-TNFa wells
[2] = inhibitors of mutant huntingtin aggregation, primary screen, imaging, exon1htt(103Q)mCFP cells, high-content imaging (AID 483); details: exon1htt(103Q)mCFP cell line, aggregate imaging, at 2 µM; inhibition of aggregation: stronger effect = higher value; nuclei count: measured here: cell count, toxicity;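 further: compound exposure lasted 3 days before fixation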;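 on nuclei count: percent of the per-plate median nuclei count of sample wells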
[3] = inhibitors of E-selectin induction by TNFa, primary screen, imaging, HUVEC, immunofluorescence, MLSMR starter and 10KST1 sets (AID 487;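 active means visually confirmed hit in the image check and inhibition above 20%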;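 on inhibition: signal is fraction of cell area covered by stained E-selectin grains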;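 on nuclei count: 100% = median nuclei count of all wells on the same plate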); details: HUVEC TNFalpha-induced E-selectin immunofluorescence imaging, at 2 µM; inhibition: stronger effect = higher value; nuclei count: measured here: cell number, toxicity
[4] = biological target: Voltage-gated potassium channel subunit beta-2 (Rattus norvegicus) (UniProt P62483); assay: KvBeta enzyme negative modulators, primary screen, biochemical, NADPH fluorescence (AID 622;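 active means fluorescence slope higher than the sample average by over 3 SD, cut at about -0.22 in these data, passing the limit was not always enough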;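 further: slope of raw intensity against log time taken from 70 to 1610 s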); details: recombinant KvBeta, 4-cyanobenzaldehyde reduction, at 10 µM, stronger effect = higher value
Voltage-gated potassium channel subunit beta-2 (Rattus norvegicus), sequence (P62483 whole entry, looked up): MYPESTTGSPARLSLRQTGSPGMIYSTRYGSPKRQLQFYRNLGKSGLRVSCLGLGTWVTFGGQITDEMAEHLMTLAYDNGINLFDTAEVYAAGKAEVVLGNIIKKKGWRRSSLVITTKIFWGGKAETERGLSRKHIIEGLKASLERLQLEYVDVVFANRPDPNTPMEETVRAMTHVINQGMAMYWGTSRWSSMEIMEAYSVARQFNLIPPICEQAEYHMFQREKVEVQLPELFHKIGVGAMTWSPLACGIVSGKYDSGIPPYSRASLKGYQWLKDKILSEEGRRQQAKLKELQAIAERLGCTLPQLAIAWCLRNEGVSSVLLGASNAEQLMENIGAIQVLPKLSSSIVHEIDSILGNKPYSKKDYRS

[5] = biological target: Voltage-gated potassium channel subunit beta-2 (Rattus norvegicus) (UniProt P62483); assay: KvBeta positive modulators, primary screen, biochemical, NADPH fluorescence (AID 623;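 active means NADPH fluorescence slope more negative than the mean of all samples by about 3 SD, 99.7% confidence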;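 further: fluorescence intensity change per second fitted from 20 to 320 s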); details: Recombinant KvBeta, NADPH fluorescence decrease slope, 10 min; at 10 µM; stronger effect = lower value
[6] = biological target: Alpha-2C adrenergic receptor (Homo sapiens) (UniProt P18825); assay: modulators of alpha2C/GIRK thallium flux, primary screen, cell-based, HEK293 alpha2C/GIRK1/2 (AID 624;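 active means fluorescence slope after compound addition differing from the mean of all screened samples at 99.7% confidence, in either direction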;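 further: slope of fluorescence ratio to pre-addition baseline per second over 15 to 24 s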); details: thallium flux BTC fluorescence, at 10 µM, actives lie on both sides
Alpha-2C adrenergic receptor (Homo sapiens), sequence (P18825 whole entry, looked up): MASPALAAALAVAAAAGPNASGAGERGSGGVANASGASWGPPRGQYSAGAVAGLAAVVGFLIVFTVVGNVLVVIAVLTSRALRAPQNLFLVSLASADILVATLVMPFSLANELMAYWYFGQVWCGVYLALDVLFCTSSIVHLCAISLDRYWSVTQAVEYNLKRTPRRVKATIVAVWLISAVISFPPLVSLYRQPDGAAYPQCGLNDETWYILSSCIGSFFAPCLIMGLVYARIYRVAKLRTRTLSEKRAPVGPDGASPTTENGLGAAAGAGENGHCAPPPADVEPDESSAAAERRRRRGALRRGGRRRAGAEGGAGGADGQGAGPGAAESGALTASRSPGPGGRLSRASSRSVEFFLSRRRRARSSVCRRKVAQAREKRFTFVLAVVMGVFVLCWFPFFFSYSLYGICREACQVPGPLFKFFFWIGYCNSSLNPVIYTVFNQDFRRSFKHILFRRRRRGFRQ

[7] = inhibitors of Sendai virus-induced IRF3 signaling, primary screen, TLR/RLR signaling modifier project, cell-based, Sendai virus stimulus, luciferase, 10K MLSCN set (AID 602276;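 active means inhibition at or above 50% at 10 µM; inactive means inhibition below 50%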;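 further: firefly luciferase from ISG56 promoter only with Renilla not read in this screen; 0% = Sendai virus plus DMSO and 100% = medium plus DMSO without virus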); details: HEK293 RL24 IRF3 luciferase reporter, at 10 µM, stronger effect = higher value
[8] = inhibitors of poly I:C-induced TLR3 signaling, primary screen, cell-based, poly I:C stimulus, luciferase, 10K MLSCN set (AID 602277;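 active means inhibition of the reporter signal at or above 50%; inactive means inhibition below 50%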); details: HEK293-TLR3 RL24 IRF3 luciferase reporter, at 10 µM, stronger effect = higher value

## Cc1nc2ccc(S(=O)(=O)NC(C(=O)N3CCCC3)C(C)C)cc2s1 (stereo not drawn)
[1]
  cell count: 677
  inhibition: 1.8% (inactive)
[2]
  inhibition of aggregation: -21.4% (inactive)
  nuclei count: 111%
[3]
  inhibition: -33% (inactive)
  nuclei count: 110%
[4]
  fluorescence slope: -0.613 (inactive)
[5]
  NADPH fluorescence slope: 1.2e-05 (inactive)
[6]
  slope: 0.00717 (inactive)
[7]
  inhibition: 12.9% (inactive)
[8]
  inhibition: 13.8% (inactive)

## COc1ccc(N(C)C(=O)CCS(=O)(=O)c2cccc3nonc23)c(OC)c1
[1]
  cell count: 557
  inhibition: -1.4% (inactive)
[2]
  inhibition of aggregation: -17.3% (inactive)
  nuclei count: 121%
[3]
  inhibition: -18.3% (inactive)
  nuclei count: 125%
[4]
  fluorescence slope: -0.488 (inactive)
[5]
  NADPH fluorescence slope: -0.000205 (inactive)
[6]
  slope: 0.00467 (inactive)
[7]
  inhibition: 4.07% (inactive)
[8]
  inhibition: 16.9% (inactive)

## O=C(NCC(=O)N1CCC(N2CCCCC2)CC1)C1CCCCC1
[1]
  cell count: 505
  inhibition: -12% (inactive)
[2]
  inhibition of aggregation: 19.9% (inactive)
  nuclei count: 91.8%
[3]
  inhibition: 10.2% (inactive)
  nuclei count: 91%
[4]
  fluorescence slope: -0.481 (inactive)
[5]
  NADPH fluorescence slope: -0.000128 (inactive)
[6]
  slope: 0.00598 (inactive)
[7]
  inhibition: -3.39% (inactive)
[8]
  inhibition: 1.58% (inactive)

## COc1ccc(CN(CC(=O)NCC2CCCO2)C(=O)CNS(=O)(=O)c2ccc(C)cc2)cc1 (stereo not drawn)
[1]
  cell count: 589
  inhibition: -20.2% (inactive)
[2]
  inhibition of aggregation: -5.2% (inactive)
  nuclei count: 119%
[3]
  inhibition: -52.4% (inactive)
  nuclei count: 92.4%
[4]
  fluorescence slope: 0.012 (inactive)
[5]
  NADPH fluorescence slope: -3.8e-05 (inactive)
[6]
  slope: 0.00362 (inactive)
[7]
  inhibition: 9.43% (inactive)
[8]
  inhibition: 3.49% (inactive)

## COc1ccc(-n2ncc3c(=O)n(CC(=O)OCc4ccccc4)cnc32)cc1
[1]
  cell count: 506
  inhibition: 5.2% (inactive)
[2]
  inhibition of aggregation: -19.6% (inactive)
  nuclei count: 94.6%
[3]
  inhibition: -26% (inactive)
  nuclei count: 101%
[4]
  fluorescence slope: -0.377 (inactive)
[5]
  NADPH fluorescence slope: -4.4e-05 (inactive)
[6]
  slope: 0.00543 (inactive)
[7]
  inhibition: -0.623% (inactive)
[8]
  inhibition: 3.88% (inactive)

## COc1ccccc1NC(=O)NCCCN1CCN(c2cccc(Cl)c2)CC1
[1]
  cell count: 628
  inhibition: -11.6% (inactive)
[2]
  inhibition of aggregation: 13.1% (inactive)
  nuclei count: 112%
[3]
  inhibition: -47.7% (inactive)
  nuclei count: 118%
[4]
  fluorescence slope: -0.556 (inactive)
[5]
  NADPH fluorescence slope: 1e-05 (inactive)
[6]
  slope: 0.00548 (inactive)
[7]
  inhibition: -24.8% (inactive)
[8]
  inhibition: -19.5% (inactive)

## CCOC(=O)C1CSC(CC(=O)Nc2ccc(Cl)cc2)C(=O)N1 (stereo not drawn)
[1]
  cell count: 704
  inhibition: 3.9% (inactive)
[2]
  inhibition of aggregation: 7.4% (inactive)
  nuclei count: 103%
[3]
  inhibition: -56.7% (inactive)
  nuclei count: 132%
[4]
  fluorescence slope: -0.325 (inactive)
[5]
  NADPH fluorescence slope: -4.9e-05 (inactive)
[6]
  slope: 0.00513 (inactive)
[7]
  inhibition: -5.63% (inactive)
[8]
  inhibition: 1.5% (inactive)

## COc1ccc(-n2c(SCC(=O)c3c(N)n(C)c(=O)n(C)c3=O)nc3ccccc32)cc1
[1]
  cell count: 735
  inhibition: 1.4% (inactive)
[2]
  inhibition of aggregation: 10.2% (inactive)
  nuclei count: 110%
[3]
  inhibition: -35.8% (inactive)
  nuclei count: 106%
[4]
  fluorescence slope: -0.581 (inactive)
[5]
  NADPH fluorescence slope: -4.1e-05 (inactive)
[6]
  slope: 0.00517 (inactive)
[7]
  inhibition: 10.6% (inactive)
[8]
  inhibition: 14.8% (inactive)
